Results on 39 compounds are retold here after PubChem BioAssay (NCI).

Each structure is given as a SMILES string. Values joined by “and” are separate entries in the source; they are usually repeats but may differ in a detail not shown here. Equal entries are not always repeated. Compounds without any hit were thinned out: in the full panel of roughly 83,000, 20% have a hit.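 For each line, cells grew in 96-well plates with the test compound present at a single concentration for 48 hours.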 Active and inactive are the calls of the source.

The test system of one assay is OVCAR-3 ovarian. In words: NCI-60 one-dose screen, 48 h (100 = growth as untreated, 0 = no growth, -100 = all killed). As to conditions: 10 µM. The procedure:
Growth inhibition of the OVCAR-3 human tumor cell line is measured as a screen for anti-cancer activity. Cells are grown in 96 well plates and exposed to the test compound for 48 hours. Compounds are tested at a single concentration, which is 10^-5 M for most compounds. The reported endpoint is percent growth (GI% or GIPRCNT), where numbers from 0 - 100% represent growth inhibition, and numbers from -100% - 0 represent cell death. For example, a value of 40 represents 60% growth inhibition. A value of 0 means no net growth occurred over the course of the experiment. A value of -40 indicates 40% of cells at the beginning of the experiment died by the end of the experiment. A value of -100 means all cells are dead at the end of the experiment.
NCI-60 Human Tumor Cell Lines Screen was performed using the standard one-dose NCI protocol, which is described in more detail at https://dtp.cancer.gov/discovery_development/nci-60/default.htm.
Compounds with GIPRCNT values below 10 were considered active. Activity score was based on GIPRCNT using the following formula: […]
Score is 0 for GIPRCNT values of 100 or above, 50 for GIPRCNT values of 0, and 100 for GIPRCNT values of -100.
As to `O=C(O)CCCc1ccc(N(CCCl)CCCl)cc1`, the growth is 111% (inactive) and 108% (inactive).

The assay is the same for the next values; noted with them: 10 µM unless noted.
Consider `O=C1NC(=O)C(=C/C=C/c2ccccc2)C(=O)N1`, for which the growth was 11.8% (inactive).
Take `C[C@]12CCC(=O)C[C@@H]1CC[C@@H]1[C@@H]2CC[C@]2(C)[C@@H](OC(=O)N(CCCl)N=O)CC[C@@H]12`: the growth is 49.5% (inactive).
The same measure, in the same setting: the figure for `CC[C@H](C)[C@H](NC(=O)[C@H]1CCCCN1C)C(=O)N(C)[C@H](CCc1nc(C(=O)N[C@@H](Cc2ccccc2)C[C@H](C)C(=O)O)cs1)C(C)C` is -4.67% (active).
On the same count and under the same terms, under `COC(=O)C1=CCCN(C)C1` stands 120% (inactive) and 118% (inactive); under `O=[N+]([O-])c1cc(Cl)c(Cl)cc1Cl`, 119% (inactive).
On the same count and under the same terms, under `CCOC(=O)c1cncn1C(C)c1ccccc1` (stereo not given) stands 109% (inactive); under `Cc1ccc(S(=O)(=O)n2cc([C@@]3(O)C[C@H](CSC#N)OC3=O)c3ccccc32)cc1`, 54.8% (inactive); under `C[C@]12CCc3sc(Nc4ccc(O)cc4)nc3C1=CC[C@@H]1[C@@H]2CC[C@]2(C)C(=O)CC[C@@H]12`, -31.7% (active).
Consider `C[C@]12CC[C@H]3[C@@H](C[C@@H]4SC(Nc5cccc(F)c5)=N[C@@]45CC(=O)CC[C@]35C)[C@@H]1CCC2=O`, for which the growth is -5.24% (active).
As to `C[C@]12CC[C@H]3[C@@H](CC=C4c5nc(-c6ccc(Br)cc6)sc5CC[C@@]43C)[C@@H]1CC[C@@H]2O`, the growth is 103% (inactive).
`CC(=O)c1cccc(S(=O)(=O)F)c1`: the growth is 117% (inactive).
The same measure, in the same setting: the figure for `COc1cc(/C=C\[N+](=O)[O-])ccc1OCc1ccccc1` is 19.9% (inactive); for `CC[PH+](CC)CC.O=COC1OC([S-])C(OC=O)C(OC=O)C1OC=O.[Au+]` (stereo not given) it is -91.8% (active); for `C#Cc1cccc(Nc2nc(Cl)nc3cc(NC(=O)CF)ccc23)c1` it is 53.5% (inactive).
On to `CCCC(C)SP(=S)(SC(C)CCC)SC(C)CCC` (stereo not given), for which the growth was 98.5% (inactive).
Same read-out and setting: the figure for `C/C(=N/OC(=O)N(C)C)c1ccc(Cl)c(Cl)c1` is 113% (inactive); for `CN1C2CCC1[C@@H](COC(=O)c1ccccc1)[C@@H](O)C2` (stereo not given in full) it is 111% (inactive).
As to `O=C(NCCCN1CC1)Nc1cccc2ccccc12`, the growth is 109% (inactive) and 113% (inactive).
With `O=C1NC(=O)C(=Cc2ccccc2)C(=O)N1`, the growth was 102% (inactive) and 111% (inactive).
As for `CC(C)c1cccc(C(C)C)c1O`, the growth is 112% (inactive) and 101% (inactive).
The same measure, in the same setting: under `CC(Oc1ccc(-c2ccccc2)cc1)C(=O)O` (stereo not given) stands 111% (inactive); under `C[C@]12CC[C@@H](OC(=O)N(CCCl)N=O)C[C@@H]1CC[C@@H]1[C@@H]2CC[C@]2(C)C(=O)CC[C@@H]12`, 64.1% (inactive).
The same measure, in the same setting: the figure for `C/C=C(/C)C(=O)O[C@H]1CC[C@@]2(C)[C@@H]3CC[C@H]4[C@]5(O)C[C@H](O)[C@@]6(O)[C@@H](CN7C[C@@H](C)CC[C@H]7[C@@]6(C)O)[C@]5(O)C[C@@]42O[C@@]13O` is 120% (inactive); for `CC[CH2][Sn]([Cl])([Cl])[CH2]CC.Oc1ccccc1C=NCCN=Cc1ccccc1O` it is 86.8% (inactive) and 44.3% (inactive).
On the same count and under the same terms, under `Cc1cc(N)ccc1N` stands 102% (inactive); under `COc1ccc(N(CC(=O)NCCC[Te]c2ccccc2)C(=O)c2ccccc2)cc1`, 95.9% (inactive); under `Oc1ccccc1C=NCCN=Cc1ccccc1O`, 102% (inactive).
As to `OCCNC1CCCCC1`, the growth was 112% (inactive).
Still for that read-out and setting: the figure for `C[N+]1(C)CCCC1c1cccnc1` (stereo not given) is 108% (inactive); for `Cc1ccc(NC2=N[C@]34CC(=O)CC[C@]3(C)[C@H]3CC[C@]5(C)C(=O)CC[C@H]5[C@@H]3C[C@@H]4S2)c(C)c1` it is -6.33% (active).
Same read-out and setting: under `CNC(=O)O/N=C(\SC)C(=O)N(C)C` stands 107% (inactive); under `C[C@@]12CCCc3coc(c31)C(=O)c1cc3c(cc12)C(=O)C1=C(NCCS1(=O)=O)C3=O`, -47.2% (active); under `Oc1cc(Cl)ccc1Oc1ccc(Cl)cc1Cl`, 6.75% (active).
As to `c1ccc2c(c1)sc1ccccc12`, the growth is 116% (inactive).
On the same count and under the same terms, under `O=C/C=C/c1ccco1` stands 110% (inactive); under `O=C(Cc1ccccc1)NC(O)C(Cl)(Cl)Cl` (stereo not given), 124% (inactive); under `Cc1cc(Br)c([N+](=O)[O-])cc1[N+](=O)[O-]`, 103% (inactive).
Take `CC[C@H](C)[C@H](NC(=O)CN(C)C)C(=O)N(C)[C@H](C[C@@H](OC(C)=O)c1nc(C(=O)NC23CC(C(=O)OC)(C2)C3)cs1)C(C)C`: the growth is -47.2% (active).

The assay is the same for the next values; noted with them: 75 µM.
Consider `O=C(O)CCCc1ccc(N(CCCl)CCCl)cc1`, for which the growth was 18.9% (inactive).
